In PubChem BioAssay (NCI) one finds growth data, which are given here for 40 compounds.

SMILES strings stand for the structures. Compounds without any hit were thinned out: in the full panel of roughly 83,000, 20% have a hit.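 Cell lines were cultured in 96-well plates, exposed to a single compound concentration, and assessed for percent growth 48 hours later.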 Activity calls are given as the source filed them.

This experiment concerns SR leukemia. Description: NCI-60 one-dose screen, 48 h (100 = growth as untreated, 0 = no growth, -100 = all killed). The settings on record: 10 µM unless noted. The protocol: Growth inhibition of the SR human tumor cell line is measured as a screen for anti-cancer activity. Cells are grown in 96 well plates and exposed to the test compound for 48 hours. Compounds are tested at a single concentration, which is 10^-5 M for most compounds. The reported endpoint is percent growth (GI% or GIPRCNT), where numbers from 0 - 100% represent growth inhibition, and numbers from -100% - 0 represent cell death. For example, a value of 40 represents 60% growth inhibition. A value of 0 means no net growth occurred over the course of the experiment. A value of -40 indicates 40% of cells at the beginning of the experiment died by the end of the experiment. A value of -100 means all cells are dead at the end of the experiment.
NCI-60 Human Tumor Cell Lines Screen was performed using the standard one-dose NCI protocol, which is described in more detail at https://dtp.cancer.gov/discovery_development/nci-60/default.htm.
Compounds with GIPRCNT values below 10 were considered active. Activity score was based on GIPRCNT using the following formula: […]
Score is 0 for GIPRCNT values of 100 or above, 50 for GIPRCNT values of 0, and 100 for GIPRCNT values of -100.
For `NC(CCl)=NCCC[C@H](N)C(=O)O`, the growth was 93.5% (inactive).

With `Cc1ccc2nc(NC(=O)CSC(=S)N3CCN(c4ccccc4)CC3)sc2c1`, the growth is 98.7% (inactive).

Regarding `COc1ccc(CCN2CCC(CN(C)Cc3cnn(-c4ccccc4)c3)CC2)cc1`, the growth was 5.6% (active).

In the case of `C=CCN1C(=O)/C(=c2\sc3n(c2=O)NC2C(N=3)N(CC)C(=O)N2CC)c2ccccc21` (stereo not given), the growth was 21.1% (inactive).

Regarding `COc1cc(C(=O)NN=C2c3ccccc3-c3ccccc32)cc(OC)c1OC`, the growth is 13.9% (inactive).

For `N#C/C(=C\c1c(-c2ccccc2)[nH]c2ccccc12)S(=O)(=O)c1ccccc1`, the growth is 17.9% (inactive).

For the compound `COc1ccccc1C(=O)O/N=C(\N)Cc1cccc2ccccc12`, the growth is 82.1% (inactive).

Regarding `Cc1sc2ncnc(Sc3nc4ccccc4[nH]3)c2c1C`, the growth was -17.3% (active).

`O=C(NC1CCN(Cc2ccccc2)CC1)c1cc(C(=O)NC2CCN(Cc3ccccc3)CC2)cc(C(=O)NC2CCN(Cc3ccccc3)CC2)c1`: the growth is 20.1% (inactive).

Consider `CC(=O)n1cc(-c2c[nH]c3ccccc23)c(-c2ccc(Cl)cc2)n1`, for which the growth is 92.9% (inactive).

With `Cc1cccc(NC(=O)c2sc3nc4c(cc3c2N)CCCC4)c1C`, the growth was 34.7% (inactive).

Regarding `COc1cc(C(=O)Nc2ccc(-c3nc4ccccc4[nH]3)cc2)cc(OC)c1OC`, the growth was 10.1% (inactive).

Turning to `S=C1CCCC(=S)N1`, the growth is 114% (inactive).

With `COc1cccc2cc(N(C)c3nc(C)nc4ccsc34)ccc12`, the growth was 2.36% (active).

On to `Cn1c(/C=C(\C#N)c2cccc(C(F)(F)F)c2)nc2c(N3CCOCC3)nc(Cl)nc21`, for which the growth is 10.3% (inactive).

Take `COc1cc(-c2c3c(cn2S(=O)(=O)c2ccccc2)-c2nc(N)sc2CC3)cc(OC)c1OC`: the growth was 9.55% (active).

Consider `CCCCC(O)(c1ccc(Cl)cc1)C(CN1CCOCC1)c1ccc(Cl)cc1` (stereo not given), for which the growth was 5.35% (active).

Take `O=c1c2cc(F)ccc2sc2c(Nc3ccncc3)nc3ccccc3c12`: the growth was -4.43% (active).

As for `O=C(Nc1ccc(C23CC4CC(CC(c5ccccc5)(C4)C2)C3)cc1)c1cccs1`, the growth is 38.7% (inactive).

For the compound `COC(=O)c1cc2c(n1Cc1ccccc1)-c1oncc1CCC2`, the growth was 12.2% (inactive).

Take `O=C(c1nc2ccccc2[nH]1)C1C(c2ccc(F)cc2)C2CC3CCCCC3N2[C@@]12C(=O)Nc1ccc(Cl)cc12` (stereo not given in full): the growth was 21% (inactive).

Turning to `Cc1ccc(NC2=CC(=O)C(=O)c3ccccc32)c(C)c1`, the growth was 56.4% (inactive).

For `COc1cc(C2C3=C(COC3=O)N(CCO)c3cc4c(cc32)CCC4)cc(OC)c1O` (stereo not given), the growth is 33.1% (inactive).

Regarding `CCN1C(=O)N(CC)C2C1NN=c1s/c(=C3\C(=O)N(C(C)C)c4ccccc43)c(=O)n12` (stereo not given), the growth was 10.6% (inactive).

As to `O=C(/C=C/c1ccc(Cl)cc1)c1ccc(Nc2nc(NCCO)nc(N3CCOCC3)n2)cc1`, the growth is 19.8% (inactive).

`Nc1no[n+]([O-])c1-c1nnc2c(n1)-c1ccccc1C2=O`: the growth is 3.68% (active).

As to `COc1ccc(/C=C2\N=C(c3ccccc3)N(c3ccc(-c4nc5ccc(C)cc5s4)cc3)C2=O)cc1`, the growth was 80.2% (inactive).

For the compound `C=C(C)CCC(C)N1CCC(N2CCC(C(=O)NCCc3ccccc3)CC2)CC1` (stereo not given), the growth was 4.33% (active).

Consider `O=NN(Cc1cccnc1)C(=O)NC1CCCCC1`, for which the growth was 99.7% (inactive).

Regarding `NCCCNc1nc2ccccc2c2c(=O)c3cc(F)ccc3sc12`, the growth is 9.08% (active).

Take `O=C(c1nc2ccccc2[nH]1)C1[C@@H](c2cccc(O)c2)C2CC3CCCCC3N2[C@@]12C(=O)Nc1cc(Cl)ccc12` (stereo not given in full): the growth is 3.72% (active).

As for `O=C(/C=C/c1ccccc1)c1ccc(Nc2nc(NCCO)nc(Nc3ccc(Cl)cc3)n2)cc1`, the growth was 23.1% (inactive).

As for `O=C(Nc1ccc(N2CCNCC2)cn1)c1[nH]ncc1Nc1ncnc2sccc12`, the growth was -5.97% (active).

`COc1ccc(/C=C2\CCC/C(=C\c3ccc(OC)c(OC)c3)C2=O)cc1OC`: the growth was 14.3% (inactive).

Regarding `CCCCc1ccc(NS(=O)(=O)c2cc3c4c(c2)CCN4C(=O)CC3)cc1`, the growth is 3.07% (active).

Consider `CCOc1cccc(/C=N/NC(=O)C(=O)Nc2cccc(C(F)(F)F)c2)c1O`, for which the growth was 15.9% (inactive).

Turning to `O=C(NN1C(=O)CSC1c1ccc(Cl)cc1)c1[nH]c2ccc(F)cc2c1-c1ccccc1` (stereo not given), the growth was 48.9% (inactive).

On to `COc1cc([C@@H]2NC(=O)NC(C)=C2C(=O)Nc2nc(-c3ccc(Cl)cc3)cs2)ccc1O`, for which the growth was 106% (inactive).

As to `COc1ccc(S(=O)(=O)N(Cc2ccc3c(n2)C=CC(C)(C)O3)C2CCC2)cc1OC`, the growth was -40% (active).

`O=C1c2ccc3c4c(ccc(c24)C(=O)N1CCCCO)C(=O)N(CCCCO)C3=O`: the growth was 5.37% (active).
